# Reference: ChEMBL document CHEMBL3988442, “University of Dundee, Small-Polar-MMV Screening Library” (2021)
# In all, about 48,000 compounds went through this assay and about 13,000 (27%) showed an effect of 50% or more. The list shows a part of the results.
# Test system: Wolbachia pipientis
# Assay: Anti-Wolbachia Cell-Based Screen
# Assay type: functional
# Parameters: scale not given: in the data most compounds retested in dose-response had high values
# Settings: 5 µM
row,SMILES,Percent Effect [%]
1,CN1CCCCC12CCN(c1nncs1)C2 (configuration not stated),-10.05
2,Cn1cc(-c2nc(CN3CCN(CCO)CC3)cs2)cn1,-9.549
3,CC(C)c1nc(C2CCCN(Cc3nnc(C4CC4)o3)C2)no1 (configuration not stated),-2.987
4,O=C(C1CCCO1)N1CCC2(CC1)COCCN2CC1CC1 (configuration not stated),91.17
5,Cc1nn(-c2ccccn2)c(C)c1[C@@H]1C=C[C@@H](NC(=O)NC(C)C)C1,4.559
6,COc1ccc(CN2CCCn3nnc(COCC4CC4)c3C2)cc1.O=C(O)C(F)(F)F,-11.72
7,Cc1nn(C)c2nc(N(CCOc3ccccc3)CC3CCCO3)sc12 (configuration not stated),-19.55
8,COc1ccc(C)cc1-c1csc(Cn2ccc(=O)[nH]c2=O)n1,-13.88
9,Cc1cccc(CN2CCN(c3ncnc4[nH]cnc34)CC2CCO)n1 (configuration not stated),8.055
10,CC(=O)Nc1ccc(Cl)c(C(=O)N(C)C(C)c2ccon2)c1 (configuration not stated),2.031
11,CCOCC1CN(c2ccc(C)nn2)Cc2cnn(CC)c21.O=C(O)C(F)(F)F.O=C(O)C(F)(F)F (configuration not stated),109.7
12,Cc1ccsc1C(=O)N1CCC(O)(CN2CCc3ccccc3C2)C1 (configuration not stated),107.5
13,CNC(=O)c1cnn2c(C3CCCN3C)ccnc12 (configuration not stated),176.6
14,CCc1c(O)nc(SCC(=O)Nc2ccccc2)n(C(C)CC)c1=O (configuration not stated),-0.04082
15,CCC(C)NC(=O)c1cc(S(=O)(=O)N(C)C)c(C)s1 (configuration not stated),107
16,O=C(CCCc1ccccn1)NCC(O)c1ccccc1Cl (configuration not stated),8.067
17,Cc1csc2cc(C(=O)NC3CCCC3)cnc12,127
18,Cn1ccnc1CN1CCC2(CCCN2c2ncccn2)CC1.O=C(O)C(F)(F)F,-8.541
19,NC(=O)c1ccc(N2CCN(Cc3ccc(F)cc3Cl)CC2)nn1,4.526
20,CN(C)C1CCN(c2cc(-c3ccccc3)nc3ccnn23)C1 (configuration not stated),-6.733
21,Cc1cc(C(=O)N(C)Cc2nc(-c3ccccn3)no2)c(C)o1,-5.968
22,CN(Cc1nc(C2CC2)no1)C(=O)C1COc2ccccc2C1 (configuration not stated),29.53
23,COc1nn(C)c2c1CCCN(S(=O)(=O)c1ccccc1F)C2,9.619
24,CC(CNS(N)(=O)=O)Oc1cccc(Cl)c1 (configuration not stated),-1.116
25,CNc1nc(C(=O)NCc2cccnc2N(C)C)cs1,-18.64
26,CCN(CC)Cc1ccc(C(=O)NC2CCc3cc(F)ccc32)o1 (configuration not stated),6.12

row,SMILES,Percent Effect [%]
1,O=C(NCCNc1ncccn1)N1CCCC(C(F)(F)F)C1 (configuration not stated),-15.03
2,COc1cccc(OC2CN(C(=O)Cn3nc4ccccc4n3)C2)c1,-0.01054
3,COc1c(CNCc2ccc(C(=O)N3CCCC3)cc2)c(C)nn1C.Cl,173.2
4,Cc1cc(C)nc(CN2CCOC(c3ccc(Cl)cc3)C2)n1 (configuration not stated),-0.4936
5,N#Cc1ccnc(N2CCN(C(=O)c3ccc4c(c3)CCO4)CC2)c1,2.896
6,Cc1ccc(-n2cnc(Cl)c2CO)cc1,81.89
7,O=C(NC1CC1)N1CCc2ccc(=O)n(Cc3ccncc3)c2CC1,23.4
8,O=C(c1ccc(Cl)cc1)N1CCn2c(nn(-c3cccc(Cl)c3)c2=O)C1,114.6
9,COc1ccccc1C(=O)Nc1cc(CC(C)C)nn1C,100.2
10,O=C(CCN1CCCC1c1ccccn1)N1CCc2ccccc2C1 (configuration not stated),1
11,CCOc1ccc(CN2C(=O)CC3(CCCC3)C2=O)nc1,-27.44
12,Cc1cnc(N2CCOC3(COCCN(c4nccs4)C3)C2)nc1 (configuration not stated),7.245
13,CC(C)N1CCC(CNC(=O)COc2ccc(F)cc2F)C1 (configuration not stated),8.17
14,O=C(NCc1cc[nH]n1)N1CCN(c2ncccn2)CC1,105.7
15,CCOC(=O)[C@]12CCCN(Cc3cccs3)C[C@H]1CN(C(C)C)C2.O=C(O)C(F)(F)F.O=C(O)C(F)(F)F,108.6
16,COc1cc(CN2CCCCCC2c2cccs2)cc(OC)c1O (configuration not stated),139
17,O=C(c1ccncc1)N1C[C@@H]2CC[C@H](C1)N(C(=O)C1CCCC1)C2,23.43
18,O=C1CC2(CCN(c3nccc(-c4cc(C(=O)O)ccn4)n3)CC2)CN1,4.533
19,Cn1cnnc1CNC(=O)Nc1cc(C(F)(F)F)c[nH]c1=O,-11.16
20,O=C(NCc1ccncc1)N(Cc1ccccc1F)C1CC1,1.311
21,Cc1c(NCc2cccnc2)cccc1C(=O)N1CCC(N(C)C)C1 (configuration not stated),115.4
22,O=C(Cn1cccn1)NCC(c1cccs1)N1CCCC1 (configuration not stated),-1.128
23,N#CCCN(C(=O)CN1CCCC1c1ccccc1Cl)c1ccccc1 (configuration not stated),-18.96
24,CC(C)Nc1ccnc(N2Cc3cnc(C(C)(C)C)nc3C2)n1,10.33
25,CCOc1ncccc1C(=O)N1CCCC1c1c(C)nn(C)c1Cl (configuration not stated),122.7
26,O=S(=O)(NC1=NCN(CCc2cccs2)CN1)c1ccccc1,2.891

row,SMILES,Percent Effect [%]
1,O=C(C1CCCO1)N1C[C@@H]2CCN(c3cnccn3)C[C@@H]2C1.O=C(O)C(F)(F)F (some centres not stated),102.5
2,Cn1ccnc1-c1cn(CCc2nnc(N)s2)nn1,90.14
3,Cc1nc(C)n(CCNC(=O)C(C)n2ccnc2C(C)C)n1 (configuration not stated),-3.784
4,CCc1csc(C2CCCN(C(=O)c3ncccn3)C2)n1 (configuration not stated),104
5,Cc1nc2cc(C3CCN(Cc4cccc(F)c4F)C3)nn2c(O)c1C.O=C(O)CC(O)(CC(=O)O)C(=O)O (configuration not stated),-10.9
6,CCNc1ccnc(N2Cc3cnc(CC(C)C)nc3C2)n1,8.628
7,Cc1nc(C2CCCN2CC(=O)NCCc2ccsc2)no1 (configuration not stated),-6.143
8,CCN(CC)C(=O)[C@@H]1C[C@H](N)CN1c1noc(-c2ccccc2)n1,2.719
9,O=C(c1ncccc1O)N1CCN(Cc2ccco2)C(CCO)C1 (configuration not stated),-8.878
10,O=C(O)C(F)(F)F.O=C(c1ncccn1)N1C[C@H]2CCC[C@@]2(COCc2cccnc2)C1,0.3809
11,Cn1ccc(CN2CCCN(c3nccs3)CC2)cc1=O,11.25
12,NCc1ccc(Oc2cccc(Cl)c2Cl)cc1,-2.508
13,Cc1noc(C)c1-c1nc(C2CCCN(C(=O)CCN)C2)ccc1CO (configuration not stated),106.6
14,O=C1NC2(CCN(Cc3cccnc3)CC2)CC1c1ccncc1 (configuration not stated),-17.77
15,Cc1ccc(C)c2c(=O)cc(CN3CC[C@@H](N)[C@H](O)C3)[nH]c12,-6.693
16,CCc1ccc(O)c(C(=O)N2CCCN(CC(=O)N(CC)CC)CC2)c1,-4.449
17,CCCc1noc(CCC(=O)NC(C)c2nnc3n2CCCCC3)n1 (configuration not stated),-7.808
18,CN(Cc1nccn1CC(F)(F)F)C(=O)c1ccc2c(c1)OCO2,110.7
19,CC(C)CN1CCN(C(=O)Nc2cc(C(F)(F)F)c[nH]c2=O)CC1,-8.263
20,Cc1ccc(C2CCCN(S(=O)(=O)N3CCOCC3)C2)nc1 (configuration not stated),122.5
21,Oc1cc(CN2CCC(O)(Cn3ccnc3)CC2)nc2c(Cl)cccc12,-8.472
22,CC(C#N)CSc1ccccc1NCC(=O)Nc1ccc(F)cc1 (configuration not stated),-2.506
23,Cc1nnc(CN(C)CC(=O)N2CCCN(C3CCCC3)CC2)n1C,-1.28
24,O=C(NCCS(=O)(=O)N1CCc2ccccc21)c1c(O)cc(F)cc1F,11.09
25,O=C(O)C(F)(F)F.c1ccc(NC[C@@H]2CCC[C@@H]3CN(c4ncccn4)C[C@@H]32)nc1,13.12
26,CCCC(=O)N(C)C(c1cccc(F)c1)c1ccccn1 (configuration not stated),104.7

row,SMILES,Percent Effect [%]
1,CCOCCC(=O)N1CCCN(Cc2csc(CC)n2)CC1,-3.622
2,Cc1[nH]ncc1CCCNC(=O)N1CCC(C(N)=O)CC1,-4.643
3,CN(Cc1ncc(-c2ccccc2)o1)C1CCCN(c2cccnn2)C1 (configuration not stated),2.582
4,Cc1nccnc1N1Cc2cnn(Cc3ccc(F)cc3)c2C1,9.58
5,CC(NC(=O)c1cc2n(n1)CCCN(C)C2)c1cn2ccsc2n1 (configuration not stated),-3.947
6,O=C(c1ccc[nH]1)N1CCCn2cnc(COCC3CC3)c2C1,-13.58
7,Cc1cc(CC(=O)N2CCCC2c2nc(C(C)C)no2)on1 (configuration not stated),-3.815
8,CNC(=O)CCc1cc(C2CCCN2C(=O)CO)nc(C)n1 (configuration not stated),135.9
9,CC1CN=C(N2CCN(C(=O)Nc3nc(-c4ccccc4)ns3)CC2)S1 (configuration not stated),-2.569
10,Cc1cnc(N2C[C@@H]3CCN(CC4CC4)C(=O)[C@H]3C2)nc1,4.769
11,N#Cc1ccc(N2CCCN(c3nccs3)CC2)nc1,-14.61
12,CCOCC(O)CN1CCN(C(=O)c2cccc3[nH]ncc23)CC1 (configuration not stated),-8.301
13,O=C(CN1CCS(=O)(=O)CC1)Nc1ccc(N2CCCC2)nc1,0.8889
14,O=C(Cc1cccc(O)c1)N1CCCC(O)(CN2CCCC2)CC1 (configuration not stated),146.3
15,CCc1nnc2n1CCN(C(=O)c1cnc(-c3cccs3)s1)C2,-0.7102
16,CC(C)c1noc(CCC(=O)NC(C)c2nnc3n2CCC3)n1 (configuration not stated),-10.52
17,O=C(CCn1cncn1)N1CCCC(CO)(CCCc2ccccc2)C1 (configuration not stated),16.2
18,CCC(=O)NCC(=O)NCc1cc(Br)ccc1OC(F)F,6.284
19,Cc1ccc([C@@H]2CN(S(=O)(=O)c3cccs3)C[C@H]2N(C)C)cc1,-8.469
20,CS(=O)(=O)c1ccc(CNC(=O)N2CCC(C(N)=O)C2)cc1 (configuration not stated),-0.5949
21,O=C(O)C(F)(F)F.c1ccc(N2CCOC3(CCCN(c4ncccn4)C3)C2)nc1 (configuration not stated),84.77
22,O=C1CCC(C(=O)NCCOc2ccccc2-c2ccccc2)CN1 (configuration not stated),30.95
23,CCC(C)Oc1cc(C(=O)N(c2cccnc2)C(C)C)ccn1 (configuration not stated),-13.41
24,CNC(=O)N1CCc2cc(C(=O)NCC3CC3)c(NC(C)C)nc2CC1,0.2326
